The list is not random: actives were taken first. Their share in the collection is about 19%.
HT1080NT lethal: qHTS for induction of synthetic lethality in tumor cells producing 2HG: qHTS for the HT-1080-NT fibrosarcoma cell line. hit rate 1.6% among 360,000. Potency, µM (series often up to 46.1 µM), without a hit: top-dose activity, negative = less viability, hits mostly cytotoxic. AID 686970, 2013. HT-1080-NT fibrosarcoma viability, CellTiter-Glo ATP luminescence, 48 h;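 further: NT is the 2HG producing partner of a matched IDH1 knockdown line; potency means the concentration at half of the fitted maximal effect; 0% = DMSO-treated cells and -100% = media-only wells without cells; nearly all actives have a fitted effect of over 55% in size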
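Viability of the 2HG-overproducing fibrosarcoma line after 48 hours of compound exposure at 37 degrees C was determined by luminescence with CellTiter-Glo, and concentration-effect curves were then fitted and categorized.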
DT40 TDP1 no CPT: qHTS for Inhibitors of human tyrosyl-DNA phosphodiesterase 1 (TDP1): qHTS in cells in absence of CPT; DT40 Tdp1-/- hTDP1 cells, no CPT, ATP luminescence, 48 h; hit rate 15% among 420,000; Potency, µM (doses to about 46.2 µM), without a hit: at the top dose activity change, negative = growth inhibition, actives largely listed as inhibitors; further: potency means the concentration at half of the fitted maximal effect; nearly all actives have a fitted effect of over 55% in size
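Readout: luminescence from CellTiter-Glo after 30 min in the dark at RT. Cells: DT40 Tdp1-/- with stable hTDP1, 400/well. Exposure: compounds alone, ≥48 hr, 37 °C.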
IL-1B inflam inh: qHTS for Inhibitors of Inflammasome Signaling: IL-1-beta AlphaLISA Primary Screen; THP-1 LPS/ATP IL-1B secretion, AlphaLISA, 16 h; stronger effect = lower value; activity change, % at 57.5 µM; hit rate 4.7% among 360,000; AID 743279, 2014; in the data active means activity change below about -50%; inconclusive means mostly about -30% to -49%
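THP-1 cells pretreated 1 hr with compounds (up to 57.5 uM final), then stimulated with LPS (250 ng/mL final) plus ATP (1.25 mM final); secreted IL-1B measured by AlphaLISA after 16 hr, decreased signal indicating inhibition.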
HT1080 IDH1KD tx: qHTS for induction of synthetic lethality in tumor cells producing 2HG: qHTS for the HT-1080-IDH1KD cell line. Potency, µM (top dose mostly 46.1 µM), without a hit: at the top dose activity, negative = toxicity, actives largely listed as cytotoxic. hit rate 2% among 360,000. AID 686971, 2013. HT-1080 IDH1 knockdown viability, ATP luminescence, 48 h;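 further: potency means the concentration at half of the fitted maximal effect; 0% = DMSO wells and -100% = cell-free medium wells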
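Luminescent ATP read-out (CellTiter-Glo, 10 min at room temperature) after 48 h compound exposure at 37 °C gave viability of IDH1-knockdown HT-1080 cells. Activity was normalised to DMSO and cell-free wells, then fitted as concentration-response curves.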
DT40 TDP1 CPT: qHTS for Inhibitors of human tyrosyl-DNA phosphodiesterase 1 (TDP1): qHTS in cells in presence of CPT; chicken DT40 Tdp1-/-;hTDP1 cells + 20 nM CPT, ATP luminescence, 48 h; Potency, µM (doses to about 46.2 µM), inactives show at the top dose activity change, negative = growth inhibition, most hits filed as inhibitors; hit rate 12% among 420,000; further: potency means the concentration at half of the fitted maximal effect; nearly all actives have a fitted effect of over 55% in size
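Cell growth measured by CellTiter-Glo luminescence after a minimum 48 h, 37 C compound exposure with 20 nM CPT in Tdp1-knockout DT40 cells stably expressing hTDP1, seeded 400/well; qHTS titration format.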
ELG1 DNA repair: qHTS screen for small molecules that inhibit ELG1-dependent DNA repair in human embryonic kidney (HEK293T) cells expressing luciferase-tagged ELG1 | HEK293T ELG1-luciferase reporter, luminescence, 16 h; DNA damage induced by 5-fluorouridine | Potency, µM (top dose mostly 46.1 µM), for the others: top-dose activity change, negative = inhibition, most hits filed as inhibitors | hit rate 2.3% among 330,000; further: potency means the concentration at half of the fitted maximal effect; nearly all actives have a fitted effect of over 55% in size
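Luminescence from the luciferase reporter, measured 30 min after ONE-Glo reagent at room temperature, was the read-out. Beforehand, 2,000 cells per well were exposed for 16 hr at 37 °C to 5-fluorouridine together with compound or vehicle.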
Numbers without * were called inactive; ? = inconclusive; . = no result shown; [ ] = remark or other dose. Unless noted, the call rests on the fitted dose curve; in most records, active means well fitted curve in the direction sought with a large enough effect; inconclusive means small, poorly fitted or top-dose-only effect, or another doubt; inactive means no such curve, though single readings can be large; an effect the other way counts as inactive or inconclusive. Unless noted, on the % scale 0 is the no-effect control and ±100 the full control effect.

SMILES	HT1080NT lethal	DT40 TDP1 no CPT	IL-1B inflam inh	HT1080 IDH1KD tx	DT40 TDP1 CPT	ELG1 DNA repair
COc1cc(NC(=O)Nc2nc(C(N)C(C)C)cs2)cc(OC)c1OC (stereo not given)	16µM*	?	-5	?	?	.
O=C(NCc1ccco1)C(c1ccccc1)N(CC1CCCO1)C(=O)Cn1nnc2ccccc21 (stereo not given)	-4%	?	1	0%	-19%	-8%
Cc1ccc(OCc2ccc(C(=O)O)o2)c([N+](=O)[O-])c1	16%	-15%	15	12%	-15%	?
CCC(C)NC(=O)c1nn(-c2ccc(C)cc2)c(=O)n(C)c1=O (stereo not given)	.	-11%	.	.	-6%	.
CN(Cc1ccccn1)C(=O)c1cc(COc2ccc(F)c(F)c2)on1	0%	?	-14	-3%	18µM*	.
O=C(COc1ccc(F)cc1)Nc1ccc(C(=O)OCc2cc(=O)n3nc(C4CC4)sc3n2)cc1	.	-23%	.	.	?	.
Cn1c2ccccc2c2cc(C(=O)N3CCOc4ccc(C(C)(O)CCn5cccn5)cc4C3)ccc21 (stereo not given)	.	-11%	.	.	-1%	.
Cc1nnc(N2CCN(c3ccc(Cl)cc3)CC2)c2c1nnn2Cc1ccc(F)cc1	.	2.6µM*	.	.	?	.
Cc1ccc2c(c1)N(C(C)C(=O)NCc1ccc3c(c1)OCO3)C(=O)CO2 (stereo not given)	-1%	20%	5	6%	-4%	0%
Cc1nn(Cc2ccc(Cl)cc2)c(C)c1NC(=O)c1c(-c2ccccc2)noc1C	-15%	-30%	4	-17%	16µM*	13µM*
Cc1ccc2c(CSc3nnc4ccccn34)cc(=O)oc2c1C	2%	5%	8	5%	-19%	?
COC(=O)[C@@]1(Cc2ccccc2)[C@H]2C(=O)N(C)C(=O)[C@H]2[C@H]2CN=C(SCC3CC3)N21	-1%	-19%	-5	-1%	3.7µM*	1%
CCc1ccccc1N(C)S(=O)(=O)c1ccc(-c2cc(C)no2)s1	12%	1.3µM*	25	?	2.1µM*	-5%
CC1(C)N=c2ccc([N+](=O)[O-])c(N)c2=[N+]1[O-]	?	21µM*	78	-25%	15µM*	?
FC(F)Oc1ccc(N=C2SCC3CCCCN23)cc1 (stereo not given)	-8%	23µM*	-17	-1%	?	?
CCCc1nnc(NC(=O)CCC(=O)N2CCN(Cc3ccc(C)cc3C)CC2)s1	-21%	8.2µM*	10	-12%	-22%	?
CC(=O)N(C)c1ccc(NC(=O)CCN2C(=O)c3ccccc3C2=O)cc1	4%	23%	16	6%	7%	-12%
Cc1ccc(-n2c(N)c(C(=O)NCc3ccco3)sc2=S)cc1	-14%	-29%	-58*	-17%	?	2%
CC(CNC(=O)Cn1c(-c2cccs2)cc2ccccc21)c1ccccc1 (stereo not given)	.	?	.	.	21µM*	.
CCOC(=O)c1c(SCCN2CCCC2)n(-c2ccccc2)c(=S)n(-c2ccccc2)c1=O	?	5.2µM*	-111*	7.3µM*	4.6µM*	.
CCOc1ncccc1C(=O)Nc1cccc(S(=O)(=O)N2CCOCC2)c1	2%	-28%	17	1%	-17%	?
O=C(NCc1cccnc1)c1ccc(NC(=O)c2cccc([N+](=O)[O-])c2)cc1	?	-82%	-10	3.7µM*	15µM*	-11%
CCc1ccc(OCCNC(=O)c2ccccc2SCc2ccccc2)cc1	-24%	21µM*	-10	?	?	-7%
O=C(O)CCCCCN1C(=O)/C(=C/c2cn(-c3ccccc3)nc2-c2cccs2)SC1=S	?	15µM*	-21	?	-40%	.
COc1ccc(-c2nc(CNS(=O)(=O)c3cccc(F)c3)cs2)cc1	.	15µM*	.	.	-76%	.
SMILES	HT1080NT lethal	DT40 TDP1 no CPT	IL-1B inflam inh	HT1080 IDH1KD tx	DT40 TDP1 CPT	ELG1 DNA repair
CCCCn1c(SCC(=O)c2cc(OC)ccc2OC)nc2cc(S(N)(=O)=O)ccc21	-7%	-19%	20	-3%	0%	8%
C=CCNC(=O)/C(C#N)=C/c1c(N2CCN(c3ccc(OC)cc3)CC2)nc2c(C)cccn2c1=O	-19%	13µM*	10	-18%	?	?
COc1ccc(CCN2C(=O)CSC2=S)cc1OC	?	2.6µM*	-73*	23µM*	2.9µM*	?
O=C(c1cnn2c(C(F)(F)F)cc(-c3ccccc3)nc12)N1CCCc2ccccc21	7%	-4%	13	13%	?	1%
OC(CNCC1(N2CCCCC2)CCCCC1)COc1ccc(Cl)cc1Cl (stereo not given)	?	15µM*	-91*	18µM*	?	?
CC(C)(C)OC(=O)NCCCC[C@H](NC(=O)c1[nH]cnc1C(=O)Nc1ccccc1)C(=O)OC(C)(C)C	-30%	23µM*	?	?	15µM*	?
COc1ccc(-c2n[nH]c3c2CN(C(=O)c2ccc(OC)c(OC)c2)CC3)cc1	-27%	8.2µM*	1	21µM*	8.2µM*	?
COc1ccc(C(=O)COC(=O)c2cc(-c3cccs3)nc3ccccc23)cc1	.	?	.	.	-32%	.
COc1ccc(CNC(=O)CCCCCNc2nc(=S)[nH]c3ccccc23)cc1	-10%	10µM*	-16	-13%	?	?
O=C(O)CN=C(Nc1cc(Cl)cc(Cl)c1)NC(c1ccccc1)c1ccccc1	?	?	-7	?	?	.
CCN(Cc1ccccc1)S(=O)(=O)c1cc2[nH]c(=O)c(=O)[nH]c2cc1C	2%	-29%	37	-8%	-21%	12%
Cc1cccc(OCCCSc2nc3ccc(C)cc3[nH]2)c1	6%	?	-72*	7%	?	12%
Cc1onc(-c2c(F)cccc2Cl)c1C(=O)NCCc1ccncc1	1%	-4%	0	-2%	-6%	2%
COC(=O)N(C)C[C@H]1OCc2cnnn2CCCC(=O)N([C@H](C)CO)C[C@H]1C	-10%	-13%	17	5%	7%	.
COc1ccc(CNC(=S)N/N=C/c2ccc(OC)c(OC)c2)cc1	-9%	2%	8	?	3%	?
COc1ccc2c(c1)c(C(=O)CNc1nc(C)cs1)c(C)n2C	-26%	21µM*	?	2%[9.24 µM]	?	?

High-throughput results deposited in PubChem BioAssay by National Center for Advancing Translational Sciences (NCATS).
